TbPYK inhibitor – T. brucei pyruvate kinase inhibition; Q57TT1; TbPYK enzyme, Kinase-Glo Plus ATP luminescence, 45 min; Potency, µM (top dose mostly 76.8 µM), without a hit: at the highest dose activity, negative = inhibition, usual class: inhibitors; actives 0.12% (n = 410,000); also: potency is read from the fitted curve at half-maximal effect; % is scaled to controls: 0 for no effect and ±100 for the full control effect; nearly all actives have a fitted effect of over 50% in size
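ADP (130 uM final) triggers the TbPYK reaction after compound addition; incubation is 45 min at room temperature. Kinase-Glo Plus is then added and luminescence imaged. Normalized data are fitted to concentration-effect curves.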
RE007 growth inh – less growth of the S. pombe RE007 Vpr strain; AID 651644; S. pombe RE007 Vpr strain, BacTiter-Glo ATP luminescence, 24 h; actives 0.21% (n = 360,000); Potency, µM (highest dose often 92.2 µM), without a hit: at the highest dose activity change, negative = less growth, usual class: inhibitors; active = well fitted falling curve with a large enough effect; inconclusive = small, poorly fitted or top-dose-only effect; inactive = no such curve, though single readings can be large or run the other way; also: potency is read from the fitted curve at half-maximal effect; % is scaled to controls: 0 for no effect and ±100 for the full control effect; nearly all actives have a fitted effect of over 50% in size
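Fission yeast RE007 carrying one integrated HIV-1 vpr copy, seeded at OD 0.01 in PMG+AL medium with 23 nL pinned compound. Grown 24 h at 30 degrees; viability read by BacTiter-Glo luminescence after 5 min.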
FBPA Giardia inh – Giardia lamblia aldolase inhibition; A8B2U2; Potency, µM (highest dose often 59.6 µM), for the others: at the highest dose activity, negative = inhibition, hits mostly inhibitors; actives 0.71% (n = 290,000); purified Giardia FBPA; also: potency is read from the fitted curve at half-maximal effect; % is scaled to controls: 0 for no effect and ±100 for the full control effect; nearly all actives have a fitted effect of over 55% in size
Target sequence (A8B2U2 whole entry, looked up): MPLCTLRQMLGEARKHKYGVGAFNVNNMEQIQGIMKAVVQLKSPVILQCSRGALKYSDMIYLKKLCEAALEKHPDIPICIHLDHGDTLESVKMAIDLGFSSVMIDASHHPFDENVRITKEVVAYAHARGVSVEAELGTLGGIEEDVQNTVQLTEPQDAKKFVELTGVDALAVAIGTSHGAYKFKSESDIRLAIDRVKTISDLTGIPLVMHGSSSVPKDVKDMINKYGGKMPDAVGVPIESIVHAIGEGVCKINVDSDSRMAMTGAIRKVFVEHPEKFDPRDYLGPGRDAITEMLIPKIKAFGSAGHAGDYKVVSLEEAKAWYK
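Giardia FBPA (40 nM reagent) was preincubated 10 min at RT with compound (up to 57.5 uM final), then substrate plus GAPDH/TPI/NAD/arsenate coupling system with diaphorase/resazurin was added; resorufin fluorescence (525/598 nm) was read after 20 min.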
Cycloheximide cs – affects cycloheximide protein synthesis inhibition readout, counter-screen. cell reporter, cycloheximide protein synthesis inhibition counterscreen. max response, %. actives 12% (n = 300,000). AID 2314; in the data active = max response mostly above about 13%, no sharp cut-off; inactive = mostly below about 14%; also: read at 38.3 µM for the half of the compounds with a filed dose; 0% is about no effect
LmPK inh – LmPK (Leishmania mexicana) enzyme inhibition. actives 0.37% (n = 290,000). purified LmPK, Kinase-Glo ATP luminescence, 1 h. Q27686. Potency, µM (doses to about 57.5 µM), inactives show top-dose activity change, negative = inhibition, actives largely listed as inhibitors; also: potency is read from the fitted curve at half-maximal effect; % is scaled to controls: 0 for no effect and ±100 for the full control effect
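Purified LmPK (0.1 nM) with 0.5 mM PEP and 0.1 mM ADP in imidazole buffer pH 7.2 with MgCl2/KCl, 1 h at room temperature. ATP formed was read by luciferase luminescence and normalized to no-enzyme and uninhibited controls.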
Shiga inhibitor – Shiga toxin inhibition; inhibition, % at 38.7 µM; Vero cells, Shiga toxin protein synthesis inhibition reporter; actives 9.2% (n = 290,000); in the data active = inhibition mostly above about 28%, no sharp cut-off; inactive = mostly below about 43%; also: 0% is about no effect
The depositor's hits bear a star; ? = inconclusive; . = not tested or not shown; + = active, no number; [ ] = remark or other dose. The full list was thinned out, with hits kept by preference. Unless noted, calls follow the shape of the dose curve; as a rule, active = well fitted curve in the direction sought with a large enough effect; inconclusive = small, poorly fitted or top-dose-only effect, or another doubt; inactive = no such curve, though single readings can be large; an effect the other way counts as inactive or inconclusive.

SMILES | TbPYK inhibitor | RE007 growth inh | FBPA Giardia inh | Cycloheximide cs | LmPK inh | Shiga inhibitor
Cc1ccc(N2C(=O)[C@@H]3[C@H](C2=O)[C@H]2C=CC=NN2[C@@H]3C(=O)Nc2ccccc2)cc1 | -6% | -12% | ? | 16* | -2% | 15
CCC1CN(C(=O)N2CCC(C(=O)NCCN(C)C)CC2)c2ccccc2O1 (stereo unspecified) | -2% | . | . | . | . | .
OC[C@H]1NC[C@H](O)[C@@H](O)[C@@H]1O | . | . | 4% | -2 | . | 4
O=C(COC(=O)c1ccc(Br)o1)Nc1nc2ccccc2s1 | -3% | -3% | -4% | 1 | 3% | 3
CCc1ccc(NC(=O)CSc2nc3n[nH]c(C)c3c(=N)n2-c2ccc(C)cc2)cc1 | 4% | . | . | . | . | .
O=C(/C=C/Nc1ccc(F)cc1Br)c1ccccc1 | ? | 3% | 3% | 39* | ? | 40*
COc1ccc(CNC(=O)CNC(=O)c2ccc(C(C)(C)C)cc2)cc1OC | 2% | 0% | -13% | 5 | 0% | 16
N#C/C(=N\Nc1ccc(Cl)cc1)C(N)=S | -10% | -6% | -25% | 23* | 2% | 46*
CCN(CC)C1CCN(C(=O)CCc2nnc(CCc3ccccc3)o2)C1 (stereo unspecified) | 3% | -15% | 0% | 2 | 5% | 1
COc1cc(NC(=O)Cc2ccccc2)ccc1NC(=O)c1ccco1 | -3% | 7% | -4% | 14 | -2% | 19
Cc1noc(C)c1COC(=O)C1CCN(S(=O)(=O)c2ccc(F)cc2)CC1 | 0% | 2% | . | . | . | .
N=C1N(/N=C/c2ccccc2)C(=Nc2ccccc2)C(=S)N1c1ccccc1 | . | -1%[3.69 µM] | 14% | 42* | -10% | +
O=C(COc1ccc(Cl)cc1Br)NC1CC1 | -18% | -22% | . | . | . | .
Cc1ccc(CC(=O)NNC(=O)c2cccs2)cc1C | -5% | 0% | . | . | . | .
Brc1ccc(Cn2c(-c3cncs3)nc3ccccc32)cc1 | -7% | 19% | 6% | 33* | 0% | 94*
CCc1nc(Nc2ccc(F)cc2)c2oc3ccccc3c2n1 | 12% | 16% | ? | 36* | 1% | 45
CN(C)CCCNc1ncnc2sc(-c3ccccc3)cc12 | -6% | 9% | ? | -3 | -12% | -11
COc1ccccc1-c1nnc(-c2ccc(C)cc2)o1 | -1% | -7% | . | . | . | .
Cc1cccc(-n2ncc3c(NCCc4ccc(S(N)(=O)=O)cc4)ncnc32)c1 | 0% | -16% | -8% | 1 | 5% | -6
Cc1cc(NC(=O)C2CCN(S(=O)(=O)c3cccc4nsnc34)CC2)ccc1Br | -1% | . | . | . | . | .
CCOC(=O)C1CCN(C(=O)Cn2nc(CC)n3c(cc4occc43)c2=O)CC1 | 2% | . | . | . | . | .
O=C1C2C3CCCC3=C3CCCC3C2C(=O)N1c1ccccc1Cl (stereo unspecified) | . | . | . | 7 | . | 2
CCOC(=O)Cn1nc(-c2ccccc2)nc1-c1ccccc1 | -3% | -29% | -5% | 26* | -1% | 27
COc1ccc(-c2noc(Cc3ccc(Cl)cc3)n2)cc1OC | 2% | -14% | -6% | 6 | -2% | 8
Cc1cc(NC(=O)COc2ccc3ccccc3c2)no1 | -2% | -17% | 11% | 31* | 4% | 27
SMILES | TbPYK inhibitor | RE007 growth inh | FBPA Giardia inh | Cycloheximide cs | LmPK inh | Shiga inhibitor
COc1ccc(N2CCN(c3ccc(-c4nc(-c5ccccc5C)no4)cc3[N+](=O)[O-])CC2)cc1 | 2% | . | . | . | . | .
COc1ccnc(Oc2ccc3ccccc3c2)c1C#N | -3% | -17% | 3% | 61* | 0% | 60*
C=CCN1c2ccccc2[C@]23C[C@@H](C(=O)OC)N(C(=O)COCc4ccccc4)C2=NC(C(=O)OC)=C(C(=O)OC)[C@H]13 | . | . | 6%[12.9 µM] | . | 0%[11.5 µM] | .
O=C(CCCc1ccccc1)Nc1cccnc1 | 2% | 12% | -2% | 19* | -2% | 66*
Cc1noc(C)c1C(=O)N1CCN(c2ccc(OCc3ccccc3)cc2)CC1 | 0% | 1% | -2% | 4 | -4% | -5
N#C/C(=C\c1ccc(OC(F)F)cc1)C(=O)N1CCCCC1 | -5% | -1% | -3% | 27* | -9% | 46*
C=C(CCO)C1=CCN(S(=O)(=O)C(C)(C)C)[C@H]1CCO | 1% | -16% | . | . | . | .
O=C(NNc1nc2cc3c(cc2s1)OCO3)c1ccc(F)cc1 | -28% | 8% | 4% | 24* | -1% | 68*
Cc1ccc2[nH]c3c(c2c1)CN(C(=O)CN1CCCc2ccccc21)CC3 | 3% | -3% | 2% | 19* | -3% | 69*
CCOc1ccccc1-n1nnnc1SCc1nc2ccccc2s1 | -13% | -15% | -9% | 48* | 2% | 168*
CN(c1nc(-c2ccc(Br)cc2)cs1)C1CCS(=O)(=O)C1 (stereo unspecified) | -23% | -15% | -9% | 19* | 7% | 43
O=C(Nc1ccc(Cl)cc1)NC1CCCCNC1=O (stereo unspecified) | -1% | 1% | -9% | 28* | -3% | 46*
CCc1ccccc1NC(=O)CNC(=O)CSC(=S)N1CCCC1 | 0% | 3% | . | . | . | .
COc1ccc2[nH]c(O)c(N=NC(=O)Cc3cccs3)c2c1 | -1% | 0% | -14% | 27* | 1% | 39*
COC(=O)[C@@]12CCCN1[C@H](c1ccc(-c3cccc(Cl)c3)cc1)[C@H]1C(=O)N(C)C(=O)[C@H]12 | 7% | 2% | . | . | . | .
O=C(Nc1ccc(C(=O)N2CCOCC2)cc1)Nc1cccc(Cl)c1 | 2% | -16% | -2% | 44* | -18% | 65*
Cc1ccc(Cl)cc1NC(=O)CCCN1C(=O)CCn2nc(-c3cn(C)c4ccccc34)cc21 | 2% | . | . | . | . | .
Cc1cc(C(=O)COC(=O)C(C)NC(N)=O)c(C)n1Cc1ccco1 (stereo unspecified) | 5% | 5% | -3% | 35* | -3% | 94*
CC(=O)Cc1nsc(NC(=O)c2cccc(F)c2)n1 | -3% | 7% | -10% | 41* | -15% | 72*
Cc1cc(C)n(C(N)=NC(=O)c2ccccc2)n1 | -9% | -29% | . | . | . | .
Cc1csc2nc(COc3cccc(NC(=O)c4ccccc4F)c3)cc(=O)n12 | -7% | . | . | . | . | .
COc1ccc2c(C)c(CCC(=O)NCCc3ccccc3OC)c(=O)oc2c1 | 2% | . | . | . | . | .
COc1ccc2nc(NC(=O)c3ccc(NS(=O)(=O)c4cccs4)cc3)sc2c1 | -11% | 6% | 0% | 35* | 0% | 23
Cc1cc(CN(C)C(=O)c2cc(COc3ccc(F)cc3Cl)on2)n[nH]1 | 7% | -2% | -1% | 33* | 3% | 117*
CC(NC(=O)Nc1cc(Cl)ccc1Cl)c1c(-n2cccc2)sc2c1CCCC2 (stereo unspecified) | -1% | . | . | . | . | .
CCOc1ccc(-n2c(CCC(=O)O)ccc2-c2ccc(Br)cc2)cc1 | 6% | . | . | . | . | .

High-throughput results (PubChem BioAssay)
